Among the data in the OligoGym collection are sensor-assay potency score (higher = more potent) values, retold here.
Note: reference of the scale not given here.

The first experiment deals with RAET1E. Kind of experiment: pooled miR-30 sensor sort-seq; sequence = guide strand. To be noted: shRNA.
On to TTGACCATGTTGTTGTCACTGT, for which the sensor-assay potency score (higher = more potent) is 0.253.
In turn, TTCCATGTCTCCTTGATCTTAC gave a sensor-assay potency score (higher = more potent) of -0.262.
In turn, TTTACTGGTGACACTGTCGGTT registered a sensor-assay potency score (higher = more potent) of 0.119.
Same read-out and setting: the value for TCATGATTAATTACTGTCCAGG was -0.855; that for TTTATAGTGAAGTTGAAGCAAA was -1.04.
The sequence TTCATGATTAATTACTGTCCAG came in with a sensor-assay potency score (higher = more potent) of -0.655.
The sequence TATCTGAAGCATTTACTGGTGA registered a sensor-assay potency score (higher = more potent) of 0.282.
For the sequence TTACTGGTGACACTGTCGGTTC, the sensor-assay potency score (higher = more potent) is -0.629.
Same read-out and setting: the value for TTCACGTTGACAAAACATCTCG was -0.11; that for TTGTTGTCACTGTTGTACTGAA was -0.561; that for TTGACAAAACATCTCGACTTGC was -0.439.
TTTGATGTCACAAAGGAGCATC returned a sensor-assay potency score (higher = more potent) of -0.244.

The next experiment addresses RAI2. The description is as above. To be noted: shRNA.
In turn, TCGACAGAGACAATGACCTTGG gave a sensor-assay potency score (higher = more potent) of -0.196.
With TTGTTGTGGATGGTACTGGAGG, the sensor-assay potency score (higher = more potent) is -0.912.
TTCAGAACTCTGAGGCACCGGG gave a sensor-assay potency score (higher = more potent) of -0.474.
As to TCAGCCTTGACTTCGCCGCTGG, the sensor-assay potency score (higher = more potent) is -0.358.
The same measure, in the same setting: the value for TTTAACTTTATGCTCCGGTTTT was -1.48; that for TTTTCAGCCTTGACTTCGCCGC was -0.377; that for TTGAGCTCTGGTGCGGAGCTTC was -0.528.
Sequence TTCTTTAACTTTATGCTCCGGT had a sensor-assay potency score (higher = more potent) of 0.268.
On to TTTCTTTAACTTTATGCTCCGG, for which the sensor-assay potency score (higher = more potent) was -0.775.
TCGGATTGAGCTCTGGTGCGGA displayed a sensor-assay potency score (higher = more potent) of -0.201.
The sequence TTTATAAAACCAATGCACCTTT displayed a sensor-assay potency score (higher = more potent) of -0.626.
TTGAAGGAGAAGTTTTTGGTGG: the sensor-assay potency score (higher = more potent) was -0.107.

Another experiment deals with RANBP9. The description is as above. To be noted: shRNA.
TTCGGTGTCACAATCTTCCATT: the sensor-assay potency score (higher = more potent) was -0.713.
The sequence TAACTGTCTTGAGACTTTGGAC yielded a sensor-assay potency score (higher = more potent) of -0.743.
TTGGACTACTAAAAGGTCGAGG had a sensor-assay potency score (higher = more potent) of -0.167.
Consider TAACAGGATAACTGTCTTGAGA, for which the sensor-assay potency score (higher = more potent) was -1.15.
Turning to TAGCTGAACTTGTCCTTCGGGC, the sensor-assay potency score (higher = more potent) is -0.541.
On the same count and under the same terms, the result for TACTACAACTTTCAAAACCTGA reads -0.44; that for TTGCTTGCAGCTCTCGTCCAAA, -0.93.
In the case of TAATTCTTCTAGAACGGTCTGG, the sensor-assay potency score (higher = more potent) is 0.443.
On the same count and under the same terms, the result for TTTTGTATCATGGTCTGCCATT reads -1.46.
As to TTTCTTTCAAGTAAACTTGGGT, the sensor-assay potency score (higher = more potent) was -0.134.
As for TAGTAGACTGAATGCATCCTTC, the sensor-assay potency score (higher = more potent) was -0.448.

Another experiment has as its target RANGAP1. Described as above. To be noted: shRNA.
TTTCCGGTGACATTCGGTCAGA: the sensor-assay potency score (higher = more potent) is -1.19.
Still for that read-out and setting: the result for TTCACTCTTGAGCAGACCCATG reads -1.41; that for TTAGGGTCCAGAATCTTCCGTG, 0.289.
The same measure, in the same setting: the value for TTGAACACAGATGACACCTTTA was -0.0745.
